The values below come from the supplement of paper PMC4022240.

± gives the standard deviation.

Assay in all cases: peptide microarray binding signal (635 nm), min-max normalized on array (fraction of array maximum); higher = stronger binding
Assay [1] has as its target T1, HaloTag-ATRX ADD domain (163-292).
T1 chain: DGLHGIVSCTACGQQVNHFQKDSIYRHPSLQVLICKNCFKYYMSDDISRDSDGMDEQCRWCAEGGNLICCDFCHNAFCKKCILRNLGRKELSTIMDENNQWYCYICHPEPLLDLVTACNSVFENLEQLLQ
Here is the method:
(§1)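 Histone 13-mer peptides were synthesized as cellulose conjugates with a C-terminal 20-atom PEG linker and printed in triplicate on nitrocellulose. The sequence given is the unmodified backbone; PTMs (Kme1/2/3, Kac, Sph/Tph, Rme/Rme2a/Rme2s, Rcit) are listed in the label and the 'peptide modifications' condition. Slides were probed at 4 °C for 1 h with biotin-labelled (HQ)5-HaloTag reader fusions (ATRX-ADD, ING2-PHD) then streptavidin-Alexa647, or with rabbit histone antibodies then anti-rabbit Alexa647. The mean 635 nm signal of the triplicate spots was scaled 0-1 between the lowest and highest values on each array.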

For assay [2], the target named is HaloTag-ING2 PHD (mouse Ing2 200-280). Here is the method: as §1
Assay [3] concerns the target anti-H3K4me3 antibody ab8580. Here is the method:
as §1

In assay [4] the target is anti-H3K9me3 antibody ab8898. The method, then: as §1
Setting [5] is: peptide region: H2B 1-13, peptide modifications: H2BS6ph, binder concentration: 1:2,000 dilution.
[6] abbreviates: peptide region: H2B 1-13, peptide modifications: H2BS6ph, binder concentration: 1:10,000 dilution.
The mark [7] stands for this setting: peptide region: H2B 7-19, peptide modifications: H2BK11ac H2BK12ac H2BS14ph H2BK15ac H2BK16ac, binder concentration: 1:2,000 dilution.
The mark [8] stands for this setting: peptide region: H2B 7-19, peptide modifications: H2BK11ac H2BK12ac H2BS14ph H2BK15ac H2BK16ac, binder concentration: 1:10,000 dilution.
Setting [9] is: peptide region: H2B 1-13, peptide modifications: H2BK11ac, binder concentration: 1:2,000 dilution.
Setting [10] is: peptide region: H2B 1-13, peptide modifications: H2BK11ac, binder concentration: 1:10,000 dilution.
[11] abbreviates: peptide region: H2B 1-13, peptide modifications: H2BK5ac H2BS6ph, binder concentration: 1:2,000 dilution.
The mark [12] stands for this setting: peptide region: H2B 1-13, peptide modifications: H2BK5ac H2BS6ph, binder concentration: 1:10,000 dilution.
Where [13] appears, read: peptide region: H2B 7-19, peptide modifications: H2BK11ac H2BK12ac H2BK15ac, binder concentration: 1:2,000 dilution.
Where [14] appears, read: peptide region: H2B 7-19, peptide modifications: H2BK11ac H2BK12ac H2BK15ac, binder concentration: 1:10,000 dilution.

Consider PEPAKSAPAPKKG [H2B 1-13 P E P A K Sph A P A P K K G], for which the “peptide microarray binding signal” value in assay [1] (peptide region: H2B 1-13, peptide modifications: H2BS6ph, binder concentration: 50 nM) was 0.00342 ± 3.7e-05; in assay [1] (peptide region: H2B 1-13, peptide modifications: H2BS6ph, binder concentration: 500 nM), 0.00543 ± 0.00012; in assay [2] (peptide region: H2B 1-13, peptide modifications: H2BS6ph, binder concentration: 10 nM), 0.00346 ± 0.00017; in assay [2] (peptide region: H2B 1-13, peptide modifications: H2BS6ph, binder concentration: 100 nM) it was 0.00425 ± 0.00022; in assay [3] (setting [5]), 0.00245 ± 6.6e-05; in assay [3] (setting [6]) it was 0.000799 ± 8.3e-06. Moreover, the “peptide microarray binding signal” value was 0.00068 ± 1e-05 in assay [4] (setting [5]) and 0.000923 ± 9.6e-06 in assay [4] (setting [6]).

For the molecule APAPKKGSKKAVT [H2B 7-19 A P A P Kac Kac G Sph Kac Kac A V T], the “peptide microarray binding signal” value in assay [1] (peptide region: H2B 7-19, peptide modifications: H2BK11ac H2BK12ac H2BS14ph H2BK15ac H2BK16ac, binder concentration: 50 nM) is 0.00254 ± 2.9e-05; in assay [1] (peptide region: H2B 7-19, peptide modifications: H2BK11ac H2BK12ac H2BS14ph H2BK15ac H2BK16ac, binder concentration: 500 nM) it was 0.00495 ± 8.6e-05; in assay [2] (peptide region: H2B 7-19, peptide modifications: H2BK11ac H2BK12ac H2BS14ph H2BK15ac H2BK16ac, binder concentration: 10 nM) it was 0.00639 ± 0.00065; in assay [2] (peptide region: H2B 7-19, peptide modifications: H2BK11ac H2BK12ac H2BS14ph H2BK15ac H2BK16ac, binder concentration: 100 nM) it was 0.00163 ± 1.7e-05; in assay [3] (setting [7]) it was 0.00523 ± 0.00045; in assay [3] (setting [8]), 0.00126 ± 2.2e-05. Besides, the “peptide microarray binding signal” value in assay [4] (setting [7]) was found to be 0.000891 ± 6e-05; in assay [4] (setting [8]), 0.00098 ± 1.7e-05.

Regarding PEPAKSAPAPKKG [H2B 1-13 P E P A K S A P A P Kac K G], the “peptide microarray binding signal” value came out at 0.00254 ± 0.00043 in assay [1] (peptide region: H2B 1-13, peptide modifications: H2BK11ac, binder concentration: 50 nM); 0.001762 ± 1.6e-05 in assay [1] (peptide region: H2B 1-13, peptide modifications: H2BK11ac, binder concentration: 500 nM); 0.0156 ± 0.012 in assay [2] (peptide region: H2B 1-13, peptide modifications: H2BK11ac, binder concentration: 10 nM); 0.00113 in assay [2] (peptide region: H2B 1-13, peptide modifications: H2BK11ac, binder concentration: 100 nM); 0.000774 ± 9.3e-05 in assay [3] (setting [9]); 0.000342 ± 3.8e-06 in assay [3] (setting [10]). Further, the results for the “peptide microarray binding signal” value in assay [4] (setting [9]) and in assay [4] (setting [10]) were 0.000302 ± 1.1e-05 and 0.000404 ± 4.4e-06, respectively.

PEPAKSAPAPKKG [H2B 1-13 P E P A Kac Sph A P A P K K G]: the “peptide microarray binding signal” value was 0.00433 ± 0.00028 in assay [1] (peptide region: H2B 1-13, peptide modifications: H2BK5ac H2BS6ph, binder concentration: 50 nM); 0.00467 ± 0.0018 in assay [1] (peptide region: H2B 1-13, peptide modifications: H2BK5ac H2BS6ph, binder concentration: 500 nM); 0.00442 ± 0.0003 in assay [2] (peptide region: H2B 1-13, peptide modifications: H2BK5ac H2BS6ph, binder concentration: 10 nM); 0.00872 ± 0.0029 in assay [2] (peptide region: H2B 1-13, peptide modifications: H2BK5ac H2BS6ph, binder concentration: 100 nM); 0.00217 ± 0.0016 in assay [3] (setting [11]); 0.000628 ± 1.3e-05 in assay [3] (setting [12]). Also, the entries for the “peptide microarray binding signal” value in assay [4] (setting [11]) and in assay [4] (setting [12]) were 0.000332 ± 2.6e-05 and 0.000865 ± 2.4e-05, respectively.

Consider APAPKKGSKKAVT [H2B 7-19 A P A P Kac Kac G S Kac K A V T], for which the “peptide microarray binding signal” value in assay [1] (peptide region: H2B 7-19, peptide modifications: H2BK11ac H2BK12ac H2BK15ac, binder concentration: 50 nM) came to 0.00809 ± 0.00032; in assay [1] (peptide region: H2B 7-19, peptide modifications: H2BK11ac H2BK12ac H2BK15ac, binder concentration: 500 nM), 0.0163 ± 0.00026; in assay [2] (peptide region: H2B 7-19, peptide modifications: H2BK11ac H2BK12ac H2BK15ac, binder concentration: 10 nM), 0.0198 ± 0.0062; in assay [2] (peptide region: H2B 7-19, peptide modifications: H2BK11ac H2BK12ac H2BK15ac, binder concentration: 100 nM), 0.0125 ± 0.0012; in assay [3] (setting [13]) it was 0.0168 ± 0.0011; in assay [3] (setting [14]), 0.00325 ± 0.00019. Further, the figures for the “peptide microarray binding signal” value in assay [4] (setting [13]) and in assay [4] (setting [14]) were 0.00323 ± 0.00057 and 0.00248 ± 0.00015, respectively.
